From PubChem BioAssay (NCATS) come the findings set out here.

Results filed as inconclusive are left out. Values without a mark were called inactive. Active and inactive are the calls of the source. The call rests on the fitted dose curve; in most records, active means well fitted inhibition curve with a large enough effect; inconclusive means small, poorly fitted or top-dose-only effect; inactive means flat fitted curve, though single readings scatter.
Potency means the concentration at half of the fitted maximal effect.

This experiment in a line: BET inhibitor-based combinations targeting novel dependencies in MECOM-rearranged (r) AML: AML-194 cell line (AID 2202237; further: nearly all actives have a fitted effect of over 40% in size). The conditions noted are these: AML-194 (MECOM-r AML) viability, CellTiter-Glo, 48 h; series mostly up to 46 µM; viability (% of control): at the top concentration. From the text: Ecotropic viral insertion site 1 (EVI1) is located on chromosome 3q26.2 as part of the MECOM (MDS and EVI1 complex) locus. Under normal hematopoiesis, EVI1 is a regulator of hematopoietic stem cell maintenance and self-renewal and EVI1 levels decrease as the cells differentiate. In approximately 5-10% of de novo acute myeloid leukemia (AML) EVI1 is aberrantly expressed, including Chromosomal inv(3)(q21;q26.2) or t(3;3)(q21;q26.2) alterations (MECOM-r) that account for about 50% of AML with EVI1 overexpression 31. AMLs with high levels of EVI1 have a poor prognosis and an overall survival time averaging between 10-14 months. EVI1 overexpression confers resistance in leukemia cells, highlighting the need to develop new targeted therapies for EVI1 overexpressing AMLs.
Here, we performed an unbiased chemical drug screening by evaluating the single agent activity of a collection of 2,480 oncology-focused, approved and investigational drugs (NCATS Mechanism Interrogation Plates, MIPE v5.0) against a panel of seven AML cell lines. These included four MECOM-r cell-lines (AML-191, AML-194, UCSD-AML1 and HNT-34) and three non-MECOM-r AMLs (MV4-11, OCI-AML3 and SET-2). Exploiting the mechanistic redundancy built in the library, we identified target-level sensitivities in MECOM-r AML cells and relative activity as compared to other AML subtypes.
A collection of 2480 mechanistically annotated dugs (MIPE v5.0) was used to screen four 3q26.2 rearranged AML cell lines and three non-3q26.2 rearranged AML cell lines. This library purposely exploits redundancy by including multiple inhibitors of key onco-targets, while simultaneously encompassing mechanistic diversity, targeting more than 800 distinct mechanisms of action. Briefly, cells were seeded in 5 uL of growth media using a Multidrop Combi dispenser into 1536 well white polystyrene tissue culture treated plates (Corning) at a density of 500cells/well. For each cell-line, for each of the 2480 drugs in MIPE v5.0 library, an 11-point dose curve was generated via a 1536 pin-tool. Plates were incubated for 48 hr at standard incubator conditions, covered by a stainless steel gasketed lid to prevent evaporation. Cell viability was determined by luminescence based, Cell Titer Glo assay (Promega). In detail, 3 uL of Cell Titer Glo were added to each well and plates were incubated at room temperature for 15 min with a stainless-steel lid in place. Luminescence readings were taken using a Viewlux (PerkinElmer) with a 2 s exposure time per plate. Compound dose-response curves were normalized to DMSO and empty well controls on each plate. Quantitative drug activity data from dose-response curves was determined utilizing area Under the Curve (AUC) and Z-transformed AUC (Z-AUC, a mean-centering transformation applied to each individual cell-line screened).
(In ATP-based viability assays light output follows the ATP content of the culture.)
Take `O=P1(N(CCCl)CCCl)NCCCO1` (stereo not given): the “viability (% of control)” value was 111%.

Take `Cc1cc(SCc2sc(-c3ccc(C(F)(F)F)c(F)c3)nc2C)ccc1OCC(=O)O`: the “viability (% of control)” value was 90%.

Turning to `COc1cc([C@@H]2c3cc4c(cc3[C@@H](O)C3COC(=O)C32)OCO4)cc(OC)c1O` (stereo not given in full), the Potency is 332 nM (active).

As for `CC(=O)OC[C@H]1O[C@@H]([S-])[C@H](OC(C)=O)[C@@H](OC(C)=O)[C@@H]1OC(C)=O.CC[PH+](CC)CC.[Au]`, the Potency is 2950 nM (active).

For `CCOC(=O)Nc1ccc(NCc2ccc(F)cc2)cc1N`, the “viability (% of control)” value was 102%.

As for `CC(C)CC(N(C)C)C1(c2ccc(Cl)cc2)CCC1` (stereo not given), the “viability (% of control)” value is 88.9%.

As to `CCOc1ccccc1-n1c(C(C)N2CCN(C(=O)COc3ccc(Cl)cc3)CC2)nc2ccccc2c1=O` (stereo not given), the Potency was 4680 nM (active).

As to `Cc1[nH]ncc1-c1cc2nc([C@@H]3CC4CCN3CC4)[nH]c(=O)c2s1`, the Potency is 9340 nM (active).

With `CC1=C2C[C@H]3[C@@H](CC=C4C[C@@H](O)CC[C@@]43C)[C@@H]2CC[C@]12O[C@@H]1C[C@H](C)CN[C@H]1[C@H]2C`, the “viability (% of control)” value is 101%.

Turning to `C#CCN(C)[C@H](C)Cc1ccccc1`, the “viability (% of control)” value is 100%.

Regarding `CCCC[N+]1(C)[C@H]2CC(OC(=O)[C@H](CO)c3ccccc3)C[C@H]1[C@H]1O[C@H]12` (stereo not given in full), the “viability (% of control)” value was 109%.

With `COc1cccc2c1C(=O)c1c(O)c3c(c(O)c1C2=O)C[C@@](O)(C(=O)CO)CC3OC1CC(N2CCOC(OC)C2)C(O)C(C)O1` (stereo not given in full), the Potency was 4.2 nM (active).

For `CCc1c(C(=O)C(N)=O)c2c(OCC(=O)O)cccc2n1Cc1ccccc1`, the “viability (% of control)” value was 111%.

As to `COc1cc(C)[nH]c(=O)c1CNC(=O)c1c(C)n([C@H](C)C2CCOCC2)c2ccccc12`, the “viability (% of control)” value is 118%.

Turning to `N=c1c2c(-c3ccccc3)c(-c3ccccc3)n(Cc3ccccc3)c2ncn1C1CCC(O)CC1` (stereo not given), the Potency is 4680 nM (active).

In the case of `COC1=C[C@@H]2[C@@H]3Cc4ccc(OC)c(O)c4[C@]2(CCN3C)CC1=O`, the “viability (% of control)” value is 101%.

Turning to `C[C@]12CC[C@@H]3c4ccc(OC(=O)N(CCCl)CCCl)cc4CC[C@H]3[C@@H]1CC[C@@H]2OP(=O)(O)O`, the “viability (% of control)” value is 104%.

As to `O=S(=O)(F)Cc1ccccc1`, the “viability (% of control)” value was 104%.

In the case of `CCC1(c2ccc(N)cc2)CCC(=O)NC1=O` (stereo not given), the “viability (% of control)” value is 104%.

As for `CN1C(=O)COc2c(C(=O)NC3CN4CCC3CC4)cc(Cl)cc21` (stereo not given), the “viability (% of control)” value was 114%.

Consider `C[C@]12CC[C@H](O)CC1=CC[C@@H]1[C@@H]2CC[C@]2(C)C(=O)CC[C@@H]12`, for which the “viability (% of control)” value was 112%.

Turning to `COc1ccc(C(=O)N2CCCC2=O)cc1`, the “viability (% of control)” value was 120%.

Take `CC(C)[C@]12O[C@H]1[C@@H]1O[C@]13[C@]1(O[C@H]1C[C@H]1C4=C(CC[C@@]13C)C(=O)OC4)[C@@H]2O`: the Potency was 46.8 nM (active).

As for `O=c1[nH]c2ccccc2n1CCCN1CCC(n2c(=O)[nH]c3cc(Cl)ccc32)CC1`, the “viability (% of control)” value is 109%.

As to `Cn1c(CCCCCCC(=O)NO)nc2cc(N(CCCl)CCCl)ccc21`, the Potency is 2950 nM (active).

Regarding `CC(=O)N1N=C(c2ccc(N)cc2)c2cc3c(cc2C[C@H]1C)OCO3`, the “viability (% of control)” value was 98.7%.

Regarding `C#C[C@]1(O)C=C[C@H]2[C@@H]3CCC4=CC(=O)CC[C@@H]4[C@H]3CC[C@@]21CC`, the “viability (% of control)” value is 101%.

For `C[C@]12CC[C@@H]3[C@@H](CCC4=CC(=O)CC[C@@H]43)[C@@H]1CC[C@@H]2OC(=O)CCc1ccccc1`, the “viability (% of control)” value is 102%.

`CCN1C[C@]2(OC(=O)c3ccccc3NC(C)=O)CC[C@H](OC)[C@@]34[C@H]5CC6[C@@H](OC)C[C@](O)(C(C[C@@H]23)[C@@H]14)[C@@]5(O)[C@@H]6OC`: the “viability (% of control)” value was 107%.

As for `C/C=C(/C)C(=O)O[C@H]1C(C)=C2[C@H]([C@@H]1OC(=O)CCCCCCC)[C@@](C)(OC(C)=O)C[C@H](OC(=O)CCC)[C@@]1(O)[C@H]2OC(=O)[C@@]1(C)O`, the Potency was 2090 nM (active).

Consider `O=c1cccc2n1CC1CNC[C@H]2C1`, for which the “viability (% of control)” value was 100%.

Turning to `C[C@]12CC[C@H]3[C@@H](CCC4=CC(=O)CC[C@@]43C)[C@H]1CC[C@H]2OC(=O)CCC1CCCC1`, the “viability (% of control)” value is 106%.

As for `N[C@@H](Cc1ccc(N(CCCl)CCCl)cc1)C(=O)O`, the Potency is 2950 nM (active).

In the case of `O=C(NCC1CCOCC1)c1cnc(Nc2ccc(Cl)cc2Cl)nc1C(F)(F)F`, the “viability (% of control)” value was 103%.

On to `C/C(=C\c1csc(C)n1)[C@@H]1C[C@@H]2O[C@]2(C)CCC[C@H](C)[C@H](O)[C@@H](C)C(=O)C(C)(C)[C@@H](O)CC(=O)O1`, for which the Potency is 11.8 nM (active).

With `CO[C@H]1CCC(O[C@H]2C[C@H]([C@]3(C)CC[C@]4(C[C@H](O)[C@@H](C)[C@@H]([C@@H](C)/C=C(\C)C(=O)[C@H](C)C[C@H](C)C(=O)O)O4)O3)O[C@]3(O[C@@H]([C@H]4O[C@@](O)(CO)[C@H](C)C[C@@H]4C)C[C@@H]3C)[C@@H]2C)O[C@@H]1C` (stereo not given in full), the Potency is 263 nM (active).

On to `CCNC(=O)CC1N=C(c2ccc(Cl)cc2)c2cc(OC)ccc2-n2c(C)nnc21` (stereo not given), for which the “viability (% of control)” value was 72.4%.

As to `C[C@]12CCC(=O)C(O)=C1CC[C@@H]1[C@@H]2CC[C@]2(C)C(=O)CC[C@@H]12`, the “viability (% of control)” value was 107% [at 92.2 µM].

As to `C/C(O)=C(\C#N)C(=O)Nc1cc(Br)ccc1Br`, the “viability (% of control)” value is 100%.

For the compound `CCN1CCN(C(=O)Cc2ccc(Nc3ncc(F)c(Nc4ccc(C(=O)Nc5ccccc5Cl)cc4)n3)cc2)CC1`, the Potency is 7420 nM (active).
